# The sample as a whole holds a higher share of hits than the screen did.
# Pf Dd2 growth – qHTS Primary assay for Inhibitors of Plasmodium falciparum Dd2 growth in vitro; P. falciparum Dd2 growth, SYBR Green, 72 h; Potency, µM (top dose mostly 28.9 µM), inactives show at the highest dose activity, negative = inhibition, hits mostly inhibitors; 120,000 tested, 4.3% active; active = well fitted inhibition curve with a large enough effect;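 note: plate controls were DMSO vehicle for no effect and reference drug for full effect; nearly all actives have a fitted effect of over 65% in size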
#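 Infected erythrocytes (Dd2, 0.3% parasitemia, 2.5% hematocrit final) are added to compound in RPMI-1640/Albumax II medium, grown 72 h at 37C in low oxygen, then lysed with saponin/Triton-X containing SYBR Green and read by fluorescence.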
# Starred values were filed as active, the others as inactive; i = inactive; [ ] = remark or other dose. Potency is the fitted concentration of half-maximal effect.
SMILES,Pf Dd2 growth
CCNC(=O)N[C@H]1CC[C@]2(C)CCC([C@H](C)C(=O)NC3CC3)[C@H](O)[C@H]2[C@@H]1C (stereo not given in full),5%[44.1 µM]
CCc1c(C)nn(CC(=O)NC2CCCN(c3ncccn3)C2)c1C (stereo not given),-2%
CN(CC1Cc2ccccc2O1)C(=O)c1cn(Cc2ccccc2F)nn1 (stereo not given),-29%
Cc1oc2ccc(O)c(CN3CCCC(C)C3)c2c1C(=O)Nc1ccccc1 (stereo not given),0.89µM*
O=C(C[C@H]1NC(=O)c2ccccc2NC1=O)Nc1cccc2ncccc12,12%
Cc1ccc(N2C(=O)CS(=O)(=O)C23C(=O)N(Cc2ccc(Cl)cc2)c2ccccc23)cc1C (stereo not given),2.2µM*
COc1ccccc1NC1CN(C(=O)OC(C)(C)C)C1,-4%[44.1 µM]
C[C@]1(CO)C2CC[C@@H](O)[C@@H](CC(=O)N3CCCC3)[C@]2(C)CC[C@H]1OC(=O)Nc1ccccc1 (stereo not given in full),8.9µM*
COCC[C@]1(O)CCN(C(=O)c2cccc(S(N)(=O)=O)c2)C[C@H]1C,1%
COc1ccc(NC(=O)c2c(NC(=O)C(F)(F)F)sc3c2CCCCC3)cc1,3.2µM*
CCOc1cc(=O)n2c(c1C(=O)Nc1ccc3c(c1)OCCO3)CCCCC2,13%
COCCN1C(=O)c2cccn2CC1CNC(=O)c1ccc(OC)c(OC)c1 (stereo not given),2%
COCc1noc([C@@H]2CN(S(=O)(=O)Cc3ccccc3F)C[C@H]2C(N)=O)n1,0%
CC(C)(C)NC(=O)N1CCC2(CC1)CC(Cc1nc(-c3cnccn3)no1)CCO2 (stereo not given),-24%
Cc1cccc(NC(=O)CN2C(=O)NC3(CCS(=O)(=O)CC3)C2=O)c1,i
N#Cc1ccc(C(=O)N2CC(C(=O)NCCc3ccncc3)C3(CCOCC3)C2)cc1 (stereo not given),22%
CC1(C(=O)O)CCN(S(=O)(=O)c2ccsc2)CC1,6%[44.1 µM]
Cc1ccc(CN2CCC3(CC2)COc2ccccc2CN3)cc1,6.3µM*
CCOCC(=O)N1CCC(O)(c2ccccc2)[C@H](N2CCCC2)C1 (stereo not given in full),i[5.79 µM]
CCCn1ccc2oc(C)c(C(=O)NCc3ccc(CC)cc3)c2c1=O,-14%
Cc1cc(C)c2c(=O)cc(C(=O)Nc3ccc(S(=O)(=O)N(C)Cc4ccccc4)cc3)oc2c1,i
O=C1CC(c2ccccc2)N(Cc2ccncc2)CCCN(C(=O)CN2C(=O)CCC2=O)CCN1 (stereo not given),-19%
O=C(C[C@H]1NC(=O)c2ccccc2NC1=O)NC1CCCCC1,-11%
COCCCNc1oc(-c2ccc(COc3ccccc3C)o2)nc1C#N,-27%
COc1ccccc1CCC(=O)NC1CCc2nn(CC3CC3)c(=O)n2CC1 (stereo not given),-18%
SMILES,Pf Dd2 growth
CC(C)CCN1CC2(Cc3ccccc3NC2=O)C1,-8%[44.1 µM]
NCCC(=O)N1CCC(n2nccc2NC(=O)c2cccc(F)c2)CC1,-9%
CCOC(=O)Cc1ccc(NC(=O)NCc2cccn2Cc2ccccc2)cc1,-28%
COc1ccc([S+](=O)([O-])N2CCC3(CC2)OCCN(CC2CC2)C3=O)cc1,-5%[44.1 µM]
C[S+](=O)([O-])c1ccc(-c2nc(C(=O)N3CCN(c4ncccn4)CC3)n3ccccc23)cc1,7.1µM*
Cc1cccc(NC(=O)Nc2ccc(C)n(CC(=O)NCCN3CCCCC3)c2=O)c1,-19%
Cc1ccccc1NC(=O)CSc1nc2ccccc2c2nc(CCn3cncc3C)nn12,-18%
CCS(=O)(=O)N(C1CC1)C1CCOC2(CCN(C(=O)Cc3cccc(F)c3)CC2)C1 (stereo not given),-4%
Cc1ccccc1-c1nn(-c2ccc(F)cc2F)cc1CN1CCC(O)CC1,11µM*
CCC(NS(=O)(=O)c1ccc(C(=O)NC2CC2)cc1)c1cnn(C)c1 (stereo not given),3%
CCOC(=O)C1CCN(c2cc3c(cc2NC(=O)c2ccccc2Cl)n(C)c(=O)n3C)CC1,11µM*
CCCCN1C(=O)C(CC(=O)NC(C)(C)CC)Sc2ncccc21 (stereo not given),i
CN1CCC2(CC1)CC(=O)N(CC(=O)N(C)CCc1cnn(C)c1)C2,-7%
OCc1ccc(-c2cc(-c3ccncc3)c3cncn3c2)cc1,-6%[44.1 µM]
O=C(Cc1ccc(F)cc1)N1CCC[C@H]1c1nc(-c2ccc(F)cc2)no1,i
CCOc1ccc(NC(=O)c2c(C)oc3nc(C)nc(N4CCCC4)c23)cc1,i
CC(C)(C)CC(=O)NCC(c1ccc2c(c1)OCO2)N1CCN(c2ccccc2)CC1 (stereo not given),7.1µM*
COCCNC(=O)C(NC(=O)c1ccccc1C)C1CCN(C(=O)c2ccccc2F)CC1 (stereo not given),9%
Cc1ccc(C(=O)Nc2cccc(O)c2)cc1S(=O)(=O)N1CCCCCC1,-24%
COc1ccc(-c2noc([C@@H]3Cc4nc[nH]c4CN3C(=O)NC3CCCCC3)n2)cc1,13µM*

# Compound activity deposited in PubChem by National Center for Advancing Translational Sciences (NCATS).
